# Results: PubChem BioAssay AID504582 (Broad Institute, 2011)
# The campaign covered roughly 340,000 compounds. About 2,300 (0.68%) were called active. The full list was thinned out, with actives kept by preference. Values without a mark were called inactive. Rule as the data show it: active = growth rescue above about 28% (passing the limit was not always enough); inconclusive = no clear call, values can overlap the other calls.
# Assay: rescue of yeast from PfHsp40 toxicity, primary screen, S. cerevisiae, ATP luminescence (AID 504582);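 also: yeast W303a lacking pdr1 and pdr3 grown in galactose medium; growth measured after three days at 30 °C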
# Conditions: S. cerevisiae expressing PfHsp40, growth rescue, at 12.5 µM, hits give high values
row,Structure (SMILES),growth rescue
1,O=C(O)c1cc2c(cc1NC(=O)c1c(F)cccc1Cl)OCCCO2,-1.32%
2,COc1ccc(-c2cc(C(=O)NCCCN3CCOCC3)no2)cc1,0.263%
3,O=C(OCC(=O)c1cccs1)c1ccc([N+](=O)[O-])o1,-1.26%
4,CCCCC(C(=O)NC(C)(C)C)N(Cc1ccccc1)C(=O)c1snc(C(N)=O)c1N (stereo not drawn),59.5% (active)
5,CCCC1OC23CCCCC2C(C#N)(C#N)C1(C#N)C(=N)O3 (stereo not drawn),-1.17%
6,O=C(/C=C/c1ccccc1[N+](=O)[O-])OCC(=O)N1CCCC1,48.9% (active)
7,CCn1cnc2scc(-c3ccc(C)c(C)c3)c2c1=O,1.65%
8,COCCN(C(=O)c1ccccc1F)c1c(N)n(Cc2ccccc2)c(=O)[nH]c1=O,-0.643%
9,CCC(C(=O)NCCC(C)C)N(Cc1ccccc1Cl)C(=O)c1snc(C(N)=O)c1N (stereo not drawn),0.982%
10,COc1ccc(C(=O)NC(=S)NNC(=O)c2c(-c3ccccc3)noc2C)cc1,42.1% (active)
11,Cc1ccc(SC(=O)COc2ccc(C)c(C)c2)cc1,-0.169%
12,CCc1cc2c(=O)c(-c3ccon3)c(N)oc2cc1OC,-0.783%
13,CC1(C)C2CCC1(C)C(OC(=O)CCn1ccnc1)C2 (stereo not drawn),-1.93%
14,Cc1c(NC(=O)C(C)Oc2cccc(Cl)c2)c(=O)n(-c2ccccc2)n1C (stereo not drawn),0.003%
15,CN(C)Cc1c(O)ccc2c(=O)c(-c3ccccc3Cl)coc12,-1.86%
16,CC(=NCc1ccco1)c1c(C(F)(F)F)[nH]n(-c2nc3ccccc3s2)c1=O,-0.486%
17,COc1ccc(Oc2cn[nH]c2-c2ccc(OC)cc2O)cc1,10.8%
18,Cn1c(C(=O)OC(C(=O)NC2CCCCC2)c2ccccn2)cc2sccc21 (stereo not drawn),1.92%
19,Cc1onc(-c2c(Cl)cccc2Cl)c1C(=O)NNC(=O)c1c(-c2c(Cl)cccc2Cl)noc1C,-0.106%
20,Cc1cccc(-c2oc3ccc(-c4ccc5c(c4)OCO5)cc3c2C#Cc2cncn2C)c1,0.141%
21,COc1ccc2c(c1)OC(O)(C(F)(F)C(F)F)CC2=O (stereo not drawn),0.213%

row,Structure (SMILES),growth rescue
1,CCCCNC(=O)CSc1nccn1Cc1ccccc1,0.912%
2,COc1ccc(N(C)S(=O)(=O)c2ccc3c(c2)CC(C)N3C(=O)C2CC2)c(OC)c1 (stereo not drawn),2.19%
3,CCCC1CCC(=NNC(=S)NCCc2ccccc2)CC1 (stereo not drawn),1.29%
4,CC(=NCc1ccc2c(c1)OCO2)c1c(O)[nH]c(=O)[nH]c1=O,-0.437%
5,O=C(Nc1ccccc1C(=O)O)c1cc(S(=O)(=O)N2CCCCC2)cs1,0.561%
6,CCOc1ccc(-c2nc(N)ncc2-c2ccccc2OC)c(O)c1,1.96%
7,CC[C@]12c3[nH]c4ccc(OC)cc4c3CCN1C(=O)C(CC(=O)NCc1ccco1)C[C@@H]2C(=O)N1CCN(C(=O)C2CC2)CC1 (stereo partly drawn),-1.76%
8,O=C(O)C1=C[C@H](c2cccs2)C[C@H](OCCCCO)O1,-1.21%
9,CCc1ccc(OCC(=O)OCC(=O)c2c(N)n(C)c(=O)n(C)c2=O)cc1,1.51%
10,COc1ccc(C2OC(=O)CC2C(=O)NC(C)C)cc1 (stereo not drawn),-0.42%
11,COc1ccc(CNC(=O)COC(=O)c2sccc2C)cc1OC,-0.071%
12,Clc1ccccc1-c1cc(COc2ccc3ccccc3c2)no1,-0.819%
13,COc1ccc(C(CNC(=O)c2ccc(NS(=O)(=O)c3ccc(F)c(C)c3)cc2)N(C)C)cc1 (stereo not drawn),-1.73%
14,O=C(Nc1ccc2ccccc2c1)/C(=C/c1cccc(Br)c1)NC(=O)c1ccco1,1.72%
15,COc1ccc(N2CCN(C(=O)CNC(=O)c3ccc(C(C)(C)C)cc3)CC2)cc1,-0.643%
16,CSCc1cc(N(C)C)nc(SCc2ccc(Cl)cc2Cl)n1,119% (active)
17,CCOC(=O)C(C)n1cnc2scc(-c3ccc(C)c(C)c3)c2c1=O (stereo not drawn),4.82%
18,Cc1onc(-c2ccccc2)c1C(=O)N=C(N)c1ccc(Cl)cc1,-1%
19,O=C(COC(=O)c1ccc([N+](=O)[O-])o1)NC12CC3CC(CC(C3)C1)C2,364% (active)
20,O=S(=O)(O)c1nc2ccccc2n1Cc1ccc(Cl)cc1Cl,46.4% (active)
21,O=C(CN1C(=O)C2C3C=CC(C3)C2C1=O)Nc1nc(-c2ccccn2)cs1 (stereo not drawn),-0.446%

row,Structure (SMILES),growth rescue
1,COc1ccc2c(c1)CCc1c(C(=O)N3CCc4ccccc4C3)noc1-2,182% (active)
2,CCN(/N=C/c1ccc(N(C)C)cc1)c1nc2ccccc2[nH]1,0.687%
3,CCC1CCCCN1C(=O)CSc1nc2c(c(=O)n(C)c(=O)n2C)n1C (stereo not drawn),17.3%
4,COc1ccc(NC(=O)/C(Cl)=C(/Cl)S(=O)Cc2ccc(C)cc2)cn1 (stereo not drawn),278% (active)
5,CSc1nccc(NC(=O)c2ccc(C(C)(C)C)cc2)n1,733% (active)
6,COc1ccc(NCc2nnc(SCc3ccccc3)n2-c2ccc(OC)cc2)cc1,-1.36%
7,Cc1ccc(OCC(=O)NNC(=S)NCc2ccccc2)cc1,-0.289%
8,CCCC(C(=O)n1nc(C)cc1C)C(NS(=O)(=O)c1ccc(C)cc1)c1ccccc1 (stereo not drawn),5.61%
9,CCN(CC)S(=O)(=O)c1ccc(CNC(=O)CN2C(=O)NC3(CCc4ccccc43)C2=O)cc1 (stereo not drawn),0.805%
10,CC(C)N(C(=O)CSc1nnc(NC2CC2)s1)c1ccccc1,0.892%
11,CCCCC/C=C/C1=CC(=O)C[C@H](c2ccc(Cl)cc2)C1,-0.132%
12,Cc1onc(-c2ccccc2)c1C(=O)NNC(=S)NC(=O)c1ccc(F)cc1,45.5% (active)
13,CCOC(=O)c1sc(NC(=O)c2sc(C)nc2C)nc1C,-1.17%
14,Cc1nc2ccccn2c1C(=O)NN=C1CCN(C)CC1,-0.557%
15,Oc1ccc(-c2nnc(Nc3ccccc3)c3ccccc23)cc1,-0.3%
16,O=C(c1ccc2c(c1)OCO2)N1CCNc2ccccc2C1,-1.38%
17,CCc1ccccc1N(CC(=O)N1CCN(c2ccccc2F)CC1)S(C)(=O)=O,0.191%
18,COc1ccc(C2COC(=O)C2=N)c(NC(=O)c2ccccc2)c1 (stereo not drawn),-1.79%
19,CN1c2ccc([N+](=O)[O-])cc2C(C)(C)C12C=Cc1cc(C(=O)O)ccc1O2 (stereo not drawn),200% (active)
20,CC1(C)CN(c2ccc(-c3ccnc4ncnn34)cc2)C1=O,-1.84%
21,Cc1nc(C(=O)N2CCCC(C(=O)c3ccc(Cl)cc3)C2)cs1 (stereo not drawn),-0.97%

row,Structure (SMILES),growth rescue
1,Cc1cc(S(=O)(=O)NC2CCCC2)ccc1-n1cnnn1,0.47%
2,Cc1c(Cl)c([N+](=O)[O-])nn1Cc1ccc(C(=O)N/N=C\c2cc(Cl)ccc2O)o1,29.8% (active)
3,CN(C)CCOC(=O)C(c1ccccc1)C1(O)CCCC1 (stereo not drawn),0.536%
4,CCOC(=O)c1c(NC(=O)NC(C)(C)C)sc2c1CCN(C)C2,-1.54%
5,COc1cc(/C=C2\Oc3ccc(C#Cc4ccc(O)cc4)cc3C2=O)cc(OC)c1,-1.52%
6,O=S(=O)(NC1CC2CCC1C2)c1ccc(Cl)cc1 (stereo not drawn),74.5% (active)
7,CCCCNc1c(-c2cccc(Sc3ccc(OC)cc3)c2)nc2ccccn12,310% (active)
8,N#Cc1c(C(F)(F)F)cc(-c2cccs2)nc1N1CCCCC1,-0.0675%
9,COc1ccc(CCNC(=O)COc2ccc3c(c2)OCO3)cc1,-0.845%
10,CCOC(=O)C1CCCN(C(=O)CN(c2ccc(OC)cc2)S(=O)(=O)c2c(C)noc2C)C1 (stereo not drawn),0.46%
11,Cc1ccc(-c2nc(CSCC(=O)NC3CCN(Cc4ccccc4)CC3)c(C)o2)cc1,0.251%
12,c1ccc(-c2nccc(-c3ccc(-n4cnc5ccccc54)cc3)n2)nc1,3.45%
13,COC(=O)[C@@H]1C[C@@]2(O)[C@@H](O)[C@@H](O)[C@@H](O)C[C@H]2N1Cc1ccc(C)s1,-0.441%
14,COCc1c(N)c(C)nc(Cl)c1C#N,51% (active)
15,C/C(=N/Nc1nc(-c2ccccc2)c(CC(=O)O)s1)c1ccccc1,-0.261%
16,Cc1cc(C(=O)NCCc2ccc(Cl)cc2)c(C)o1,52.1% (active)
17,CC(C)(C)NC(=O)c1ccc(Cn2cc(C(F)(F)F)ccc2=O)cc1,-0.625%
18,C=CCc1ccc(OCC(O)CN2CCN(Cc3ccccc3)CC2)c(OC)c1 (stereo not drawn),-0.721%
19,CC1=CC(C)(C)NC(=S)N1NC(=O)c1ccccc1Cl,0.305%
20,O=C(NN1C(=O)C2CCCCC2C1=O)c1ccco1 (stereo not drawn),-1.05%
